The source of these data is PubChem BioAssay (NCI).

Some test systems named below: DU-145 prostate; K-562 leukemia; MALME-3M melanoma; MDA-MB-231 breast; SF-268 CNS; SF-295 CNS; SF-539 CNS; UACC-257 melanoma; M14 melanoma; HCT-15 colon; HT29 colon; SNB-75 CNS; SNB-19 CNS; U251 CNS; PC-3 prostate; SK-MEL-5 melanoma; UACC-62 melanoma; LOX IMVI melanoma; SK-MEL-28 melanoma; RXF 393 renal.
What all share (assay): NCI-60 one-dose screen, 48 h (100 = growth as untreated, 0 = no growth, -100 = all killed)
Details in all cases: 10 µM unless noted

This is part of a sample that, as a whole, favours compounds with a hit. Of some 83,000 tested, about 20% had one in any assay.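 Step 1: grow cells in 96-well plates. Step 2: add test compound at a single concentration. Step 3: incubate 48 h. Step 4: record percent growth.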 A number with no mark means an inactive call. Active and inactive are the calls of the source. Rule for the calls: active = growth percent below 10; inactive = the rest.

Regarding `O=C1Nc2ccccc2SC1c1ccccc1Cl` (stereo not given), the growth is 108% with DU-145 prostate; 41.2% with K-562 leukemia; 81.9% in the test on MALME-3M melanoma; 98.9% with MDA-MB-231 breast; 87.8% in the test on SF-268 CNS; 58.2% with SF-295 CNS. The growth with SF-539 CNS is 109%; in the test on UACC-257 melanoma it was 100%; in the test with M14 melanoma, 93.7%; with HCT-15 colon, 110%; in the test on HT29 colon it was 46%; in the test on SNB-75 CNS, 34.5%. The growth in the test on SNB-19 CNS was 111%; in the test on U251 CNS it was 112%; in the test on PC-3 prostate it was 92.8%; with SK-MEL-5 melanoma, 106%; in the test on UACC-62 melanoma, 101%; with LOX IMVI melanoma it was 107%. Further, in the test with SK-MEL-28 melanoma, the growth is 104%.

`C=C(C)C1CCC(=C)C2CCC3(C)OC12/C=C(/COC(C)=O)CCC3O` (stereo not given): the growth in the test on DU-145 prostate was 100%; in the test on K-562 leukemia, 88.6%; in the test with MALME-3M melanoma it was 137%; in the test with MDA-MB-231 breast, 105%; in the test with RXF 393 renal it was 98.4%; with SF-268 CNS, 105%. Besides, the growth in the test on SF-539 CNS is 104%; with UACC-257 melanoma, 37.9%; in the test on M14 melanoma it was 109%; in the test with HCT-15 colon it was 96.1%; in the test with HT29 colon, 140%; in the test on SNB-75 CNS, 126%. The growth in the test with SNB-19 CNS was 112%; with U251 CNS, 89%; in the test on PC-3 prostate it was 95.9%; in the test on SK-MEL-5 melanoma, 93.2%; in the test on UACC-62 melanoma, 94.2%; in the test with LOX IMVI melanoma it was 84.2%. For the same molecule, the growth in the test on SK-MEL-28 melanoma was 156%.

As to `CN(C)c1ccc(-c2cc(-c3ccc(Nc4nc(Nc5ccccc5)nc(Nc5ccc(Cl)cc5)n4)cc3)nc(N)n2)cc1`, the growth in the test on DU-145 prostate was 61.4%; in the test on K-562 leukemia it was 10.8%; in the test on MALME-3M melanoma it was 57%; in the test with MDA-MB-231 breast, 41.8%; in the test with RXF 393 renal, 53.8%; in the test with SF-268 CNS it was 50.8%. Moreover, the growth with SF-295 CNS was 36.5%; in the test with SF-539 CNS it was 60.8%; in the test on UACC-257 melanoma it was 55.3%; in the test on HCT-15 colon it was 34.4%; with HT29 colon, 34.2%; in the test with SNB-75 CNS, 48.2%. The growth was 66.8% in the test with SNB-19 CNS; 29.6% in the test with U251 CNS; 31.3% in the test with SK-MEL-5 melanoma; 49.9% in the test with UACC-62 melanoma; 38.1% in the test on LOX IMVI melanoma; 75.4% in the test on SK-MEL-28 melanoma.

Take `C=C(C=O)[C@@H]1CC=C(C=O)CC1`: the growth with DU-145 prostate is -74.6% (active); with K-562 leukemia it was -23.2% (active); with MALME-3M melanoma it was -31.1% (active); in the test with MDA-MB-231 breast, -25.9% (active); in the test with SF-268 CNS, -16.7% (active); in the test on SF-295 CNS, -15.7% (active). The growth was -60.4% (active) in the test on SF-539 CNS; -9.83% (active) in the test on UACC-257 melanoma; 14.8% in the test with M14 melanoma; -12% (active) in the test with HCT-15 colon; 13.2% in the test on HT29 colon; 32.9% in the test on SNB-75 CNS. In addition, the growth in the test with SNB-19 CNS was 55%; with U251 CNS, -8.31% (active); in the test on PC-3 prostate, 15.3%; in the test with SK-MEL-5 melanoma, -41.1% (active); in the test with UACC-62 melanoma, -21.6% (active); in the test on LOX IMVI melanoma, -0.188% (active). Further, the growth in the test on SK-MEL-28 melanoma is -43.3% (active).

Take `Cc1cc(=O)c2cc3nc(-c4cccnc4)oc3c(Br)c2o1`: the growth is 119% in the test on DU-145 prostate; 84% with K-562 leukemia; 98.7% in the test on MALME-3M melanoma; 111% in the test on MDA-MB-231 breast; 107% in the test on SF-268 CNS; 120% in the test with SF-295 CNS. Further, the growth is 106% in the test with SF-539 CNS; 106% in the test on UACC-257 melanoma; 98.8% in the test with M14 melanoma; 106% in the test on HCT-15 colon; 103% in the test on HT29 colon; 131% in the test on SNB-19 CNS. Moreover, the growth in the test on U251 CNS is 97.8%; in the test with PC-3 prostate it was 99.6%; with SK-MEL-5 melanoma, 105%; in the test on UACC-62 melanoma, 104%; in the test on LOX IMVI melanoma, 98%; in the test with SK-MEL-28 melanoma, 119%.

With `CC1=CC(=O)C(C(C)C)=CC1=Nc1cc(Br)c(O)c(Br)c1`, the growth was 3.08% (active) in the test with DU-145 prostate; 0.315% (active) in the test with K-562 leukemia; 96.6% with MALME-3M melanoma; 7.91% (active) in the test with MDA-MB-231 breast; 5.99% (active) with RXF 393 renal; 27% in the test with SF-268 CNS. Besides, the growth is 17% with SF-295 CNS; -33.6% (active) with SF-539 CNS; 95.5% with UACC-257 melanoma; 21% with HCT-15 colon; 66.2% with HT29 colon; 27.1% with SNB-75 CNS. Also, the growth in the test on SNB-19 CNS is 42.1%; in the test on U251 CNS, 5.45% (active); in the test on SK-MEL-5 melanoma it was 13.9%; in the test with LOX IMVI melanoma, 24%; in the test on SK-MEL-28 melanoma, 42.6%.

Take `COc1cc(/C=C/C(=O)c2ccc(Nc3nc(Nc4ccccc4)nc(Nc4ccc(Cl)cc4)n3)cc2)cc(OC)c1OC`: the growth with DU-145 prostate was 77%; in the test with K-562 leukemia, 28.9%; with MALME-3M melanoma it was 44.3%; in the test with MDA-MB-231 breast, 58.1%; in the test with RXF 393 renal, 58.5%; in the test with SF-268 CNS it was 73.2%. Also, the growth in the test with SF-295 CNS is 64.3%; with SF-539 CNS, 72.8%; with UACC-257 melanoma, 87.1%; in the test on HCT-15 colon it was 55.8%; in the test with HT29 colon, 46.8%; with SNB-75 CNS, 57.5%. Besides, the growth in the test with SNB-19 CNS was 92.8%; with U251 CNS, 37.4%; in the test on SK-MEL-5 melanoma it was 39%; in the test on UACC-62 melanoma, 59.8%; with LOX IMVI melanoma, 66.5%; in the test on SK-MEL-28 melanoma, 39.9%.

Turning to `COc1cc(-c2cc(-c3ccc(Nc4nc(Nc5ccccc5)nc(Nc5ccc(Cl)cc5)n4)cc3)nc(N)n2)cc(OC)c1OC`, the growth with DU-145 prostate is 94.7%; in the test on K-562 leukemia, 23.8%; in the test with MALME-3M melanoma, 59.9%; in the test with MDA-MB-231 breast it was 59%; with RXF 393 renal, 78.1%; with SF-268 CNS, 86.6%. Further, the growth is 70.5% in the test on SF-295 CNS; 77.4% with SF-539 CNS; 99.4% in the test on UACC-257 melanoma; 62.3% with HCT-15 colon; 52.4% in the test with HT29 colon; 56.2% in the test on SNB-75 CNS. Also, the growth with SNB-19 CNS is 79.6%; in the test with U251 CNS, 42.6%; in the test with SK-MEL-5 melanoma it was 43.1%; in the test on LOX IMVI melanoma, 60.2%; in the test on SK-MEL-28 melanoma it was 86.9%.
